Data: the supplement of paper PMC6555819

Tests used:
Assay in all cases: PBM binding z-score (relative to random genomic background probes); higher = stronger binding; sequences stand for … in GC…GCGATTGACAGCGTAGAATGAAGG
[1] = test system: PPARg:RXRa DBDmut IVT, anti-RXR (DBD mutation: RXRa K156A/R161A, NR concentration 270 nM, RXRa partner concentration 90 nM)
Method in brief: (§1)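 Custom Agilent 4×180K protein-binding microarrays carried double-stranded probes, each with a 34-nt variable region. These regions held direct-repeat seeds, single-nucleotide variants, half-site ablations and random human genomic background sequences. Ligand-free nuclear receptor dimers were incubated on the arrays for 1 h, antibodies against each partner (one per run) detected binding, and scanned fluorescence was regression-normalized. Binding z-scores take the random background probes as reference.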

[2] = test system: PPARg:RXRa IVT, anti-PPARg (NR concentration 270 nM, RXRa partner concentration 90 nM)
Method in brief: as §1

[3] = test system: PPARg DBDmut:RXRa IVT, anti-PPARg (DBD mutation: PPARg1 K132A/R137A, NR concentration 270 nM, RXRa partner concentration 90 nM)
Method in brief: as §1

[4] = test system: PPARg DBDmut IVT, anti-PPARg (DBD mutation: PPARg1 K132A/R137A, NR concentration 270 nM)
Method in brief: as §1

[5] = test system: PPARg homodimer (NR concentration 180 nM)
Method in brief: as §1

[6] = test system: PXR:RXRa (NR concentration 270 nM, RXRa partner concentration 90 nM)
Method in brief: as §1

[7] = test system: PXR homodimer (NR concentration 270 nM)
Method in brief: as §1

[8] = test system: RARa:RXR (NR concentration 270 nM, RXRa partner concentration 90 nM)
Method in brief: as §1

[9] = test system: RARa homodimer (NR concentration 270 nM)
Method in brief: as §1

[10] = test system: RARb:RXRa (NR concentration 270 nM, RXRa partner concentration 90 nM)
Method in brief: as §1

[11] = test system: RARb homodimer (NR concentration 270 nM)
Method in brief: as §1

[12] = test system: RARg:RXRa (NR concentration 270 nM, RXRa partner concentration 90 nM)
Method in brief: as §1

[13] = test system: RARg homodimer (NR concentration 270 nM)
Method in brief: as §1

[14] = test system: RXRa DBDmut IVT, anti-RXR (DBD mutation: RXRa K156A/R161A, NR concentration 90 nM)
Method in brief: as §1

[15] = test system: RXRa homodimer (NR concentration 180 nM)
Method in brief: as §1

[16] = test system: THRa:RXRa (NR concentration 90 nM, RXRa partner concentration 90 nM)
Method in brief: as §1

[17] = test system: THRa homodimer (NR concentration 90 nM)
Method in brief: as §1

[18] = test system: VDR:RXRa (NR concentration 270 nM, RXRa partner concentration 90 nM)
Method in brief: as §1

[19] = test system: VDR homodimer (NR concentration 270 nM)
Method in brief: as §1

## CCCTACGGGTCAAGGTTATAGCACGGGTGGTACG
[1]
  PBM binding z-score: -0.17
[2]
  PBM binding z-score: 2.06
[3]
  PBM binding z-score: -0.206
[4]
  PBM binding z-score: -1.06
[5]
  PBM binding z-score: 2.1
[6]
  PBM binding z-score: 3.35
[7]
  PBM binding z-score: 0.417
[8]
  PBM binding z-score: 4.27
[9]
  PBM binding z-score: 1.19
[10]
  PBM binding z-score: 4.07
[11]
  PBM binding z-score: 3.5
[12]
  PBM binding z-score: 5.05
[13]
  PBM binding z-score: 4.83
[14]
  PBM binding z-score: 0.145
[15]
  PBM binding z-score: 5.35
[16]
  PBM binding z-score: 3.07
[17]
  PBM binding z-score: 0.962
[18]
  PBM binding z-score: 3.26
[19]
  PBM binding z-score: 1.07

## GGAACGAGGGCAAAGTAGATAGCATCTGTCGACG
[1]
  PBM binding z-score: 4.05
[2]
  PBM binding z-score: 3.19
[3]
  PBM binding z-score: -0.596
[4]
  PBM binding z-score: -0.605
[5]
  PBM binding z-score: 0.234
[6]
  PBM binding z-score: 0.482
[7]
  PBM binding z-score: 0.16
[8]
  PBM binding z-score: 0.38
[9]
  PBM binding z-score: -0.526
[10]
  PBM binding z-score: 2.15
[11]
  PBM binding z-score: 0.856
[12]
  PBM binding z-score: 1.46
[13]
  PBM binding z-score: 1.74
[14]
  PBM binding z-score: 2.46
[15]
  PBM binding z-score: 1.05
[16]
  PBM binding z-score: 0.805
[17]
  PBM binding z-score: -0.36
[18]
  PBM binding z-score: 0.414
[19]
  PBM binding z-score: 0.946

## TCATATAGGCAAAAGGTGAAAGTCGGTGTGGTAA
[1]
  PBM binding z-score: 3.66
[2]
  PBM binding z-score: 3.79
[3]
  PBM binding z-score: 0.358
[4]
  PBM binding z-score: -0.517
[5]
  PBM binding z-score: 1.39
[6]
  PBM binding z-score: 1.27
[7]
  PBM binding z-score: 0.0545
[8]
  PBM binding z-score: 1.81
[9]
  PBM binding z-score: 0.897
[10]
  PBM binding z-score: 1.81
[11]
  PBM binding z-score: 1.81
[12]
  PBM binding z-score: 1.45
[13]
  PBM binding z-score: 0.567
[14]
  PBM binding z-score: 1.45
[15]
  PBM binding z-score: 2.12
[16]
  PBM binding z-score: 1.24
[17]
  PBM binding z-score: 0.0725
[18]
  PBM binding z-score: 1.05
[19]
  PBM binding z-score: 0.163

## TATATAGGGTCAAAGGCCAGAGTACGAATGTCGA
[1]
  PBM binding z-score: 3.56
[2]
  PBM binding z-score: 5.37
[3]
  PBM binding z-score: 1.12
[4]
  PBM binding z-score: 1.69
[5]
  PBM binding z-score: 2
[6]
  PBM binding z-score: 4.21
[7]
  PBM binding z-score: 0.472
[8]
  PBM binding z-score: 5.56
[9]
  PBM binding z-score: 0.52
[10]
  PBM binding z-score: 4.49
[11]
  PBM binding z-score: 3.73
[12]
  PBM binding z-score: 5.52
[13]
  PBM binding z-score: 5.07
[14]
  PBM binding z-score: 3.21
[15]
  PBM binding z-score: 6.74
[16]
  PBM binding z-score: 3.92
[17]
  PBM binding z-score: 1.41
[18]
  PBM binding z-score: 4.75
[19]
  PBM binding z-score: 2.45

## CCGACTGGGCCAAAGGTCATTGATTCCAATGCTC
[1]
  PBM binding z-score: 3.83
[2]
  PBM binding z-score: 5.72
[3]
  PBM binding z-score: -0.642
[4]
  PBM binding z-score: 0.24
[5]
  PBM binding z-score: 4.69
[6]
  PBM binding z-score: 5.36
[7]
  PBM binding z-score: 1.79
[8]
  PBM binding z-score: 5.72
[9]
  PBM binding z-score: 0.97
[10]
  PBM binding z-score: 4.52
[11]
  PBM binding z-score: 4.58
[12]
  PBM binding z-score: 5.54
[13]
  PBM binding z-score: 4.4
[14]
  PBM binding z-score: 1.57
[15]
  PBM binding z-score: 5.7
[16]
  PBM binding z-score: 3.21
[17]
  PBM binding z-score: 0.644
[18]
  PBM binding z-score: 4.58
[19]
  PBM binding z-score: 2.4

## GCTTACGGGTCAAAGTTTATAGCATGAATAGAAT
[1]
  PBM binding z-score: 4.19
[2]
  PBM binding z-score: 5.17
[3]
  PBM binding z-score: 1.43
[4]
  PBM binding z-score: 1.62
[5]
  PBM binding z-score: 2.34
[6]
  PBM binding z-score: 4.83
[7]
  PBM binding z-score: 1.1
[8]
  PBM binding z-score: 6.42
[9]
  PBM binding z-score: 0.895
[10]
  PBM binding z-score: 4.06
[11]
  PBM binding z-score: 2.72
[12]
  PBM binding z-score: 5.32
[13]
  PBM binding z-score: 4.39
[14]
  PBM binding z-score: 3.19
[15]
  PBM binding z-score: 7.06
[16]
  PBM binding z-score: 2.9
[17]
  PBM binding z-score: -0.354
[18]
  PBM binding z-score: 4.3
[19]
  PBM binding z-score: 2.25

## TCGAGTAGGTTAGGGGCGTTCAGAATGGCGTCGA
[1]
  PBM binding z-score: 1.69
[2]
  PBM binding z-score: 1.26
[3]
  PBM binding z-score: 0.15
[4]
  PBM binding z-score: -0.777
[5]
  PBM binding z-score: 0.542
[6]
  PBM binding z-score: 0.471
[7]
  PBM binding z-score: 0.0132
[8]
  PBM binding z-score: 0.223
[9]
  PBM binding z-score: -0.263
[10]
  PBM binding z-score: 0.552
[11]
  PBM binding z-score: 0.347
[12]
  PBM binding z-score: -0.19
[13]
  PBM binding z-score: -0.416
[14]
  PBM binding z-score: 0.366
[15]
  PBM binding z-score: 0.0753
[16]
  PBM binding z-score: 0.432
[17]
  PBM binding z-score: -0.0731
[18]
  PBM binding z-score: 0.157
[19]
  PBM binding z-score: 0.527
